Records with an inconclusive call do not appear. Some structures have more than one record in an assay (separate samples or runs), and their calls can disagree. Active and inactive are the calls of the source. Unless noted, calls follow the shape of the full dose curve.
Tests used:
[1] = molecular target: Acetylcholinesterase (Homo sapiens) (UniProt P22303); assay: Acetylcholinesterase (AChE) small molecule antagonists: colormetric cell-based qHTS assay (AID 1347395); also: nearly all actives have a fitted effect of over 30% in size; also: potency is read from the fitted curve at half-maximal effect; as to activity, negative = inhibition: % is scaled to controls: 0 for no effect and ±100 for the full control effect
Sequence of Acetylcholinesterase (Homo sapiens) (P22303 whole entry, looked up): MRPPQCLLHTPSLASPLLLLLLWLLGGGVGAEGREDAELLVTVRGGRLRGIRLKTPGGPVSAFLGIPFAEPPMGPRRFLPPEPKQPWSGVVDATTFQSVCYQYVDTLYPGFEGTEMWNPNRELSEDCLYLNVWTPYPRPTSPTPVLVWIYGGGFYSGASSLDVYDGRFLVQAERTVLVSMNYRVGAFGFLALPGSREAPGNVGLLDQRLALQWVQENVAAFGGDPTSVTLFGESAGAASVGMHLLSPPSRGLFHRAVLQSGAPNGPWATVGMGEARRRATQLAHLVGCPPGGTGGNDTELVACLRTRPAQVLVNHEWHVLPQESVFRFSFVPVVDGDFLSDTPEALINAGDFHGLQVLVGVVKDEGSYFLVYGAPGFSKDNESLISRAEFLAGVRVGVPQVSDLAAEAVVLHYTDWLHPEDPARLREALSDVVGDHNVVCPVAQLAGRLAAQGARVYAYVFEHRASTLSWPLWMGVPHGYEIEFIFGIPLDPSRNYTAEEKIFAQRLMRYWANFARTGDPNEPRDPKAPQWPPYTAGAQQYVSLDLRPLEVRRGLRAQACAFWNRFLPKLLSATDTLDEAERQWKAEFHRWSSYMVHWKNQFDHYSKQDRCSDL
In short: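 SH-SY5Y cells, plated overnight at 37 C, were exposed to compounds for 30 min at 37 C and 5% CO2. Acetylthiocholine plus DTNB was then added, and thiocholine from endogenous AChE was quantified colorimetrically after 90 min at 37 C.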

[2] = molecular target: Acetylcholinesterase (Homo sapiens) (UniProt P22303); assay: Acetylcholinesterase (AChE) small molecule antagonists: enzyme-based qHTS assay (AID 1347397); conditions: Potency: AChE enzyme activity inhibition; outcome: AChE enzyme activity inhibition; also: nearly all actives have a fitted effect of over 55% in size; also: potency is read from the fitted curve at half-maximal effect; as to activity change, negative = inhibition: % is scaled to controls: 0 for no effect and ±100 for the full control effect
In short: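 Colorimetric DTNB readout of acetylthiocholine hydrolysis, 10 min at room temperature, after 30 min room-temperature exposure of 50 mU/mL recombinant human enzyme to compound; DMSO vehicle control.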

[3] = molecular target: Acetylcholinesterase (Homo sapiens) (UniProt P22303); assay: Acetylcholinesterase (AChE) small molecule antagonists: fluorescence cell-based qHTS assay (AID 1347398); conditions: Potency: AChE activity; outcome: AChE activity; also: nearly all actives have a fitted effect of over 50% in size; also: potency is read from the fitted curve at half-maximal effect; as to activity change, negative = inhibition: % is scaled to controls: 0 for no effect and ±100 for the full control effect
In short: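 Cellular AChE activity read as thiocholine from acetylthiocholine hydrolysis, detected by Thiolite Green fluorescence at 490/520 nm after 40 min at room temperature. Compounds were pre-incubated 30 min at 37 C on adherent SH-SY5Y cells.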

[4] = molecular target: Acetylcholinesterase (Homo sapiens) (UniProt P22303); assay: Acetylcholinesterase (AChE) small molecule antagonists: enzyme-based qHTS assay with human liver microsomes (AID 1347399); conditions: Potency: qHTS inhibition; outcome: qHTS inhibition; also: % is scaled to controls: 0 for no effect and ±100 for the full control effect; nearly all actives have a fitted effect of over 60% in size
In short: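 Recombinant human AChE (50 mU/mL in the enzyme mix) and human liver microsomes (0.25 mg/mL final) were preincubated with compound and NADPH (0.25 mg/mL final) for 30 min at 37 C. Acetylthiocholine/DTNB was then added; thiocholine was read colorimetrically after 10 min at room temperature.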

[5] = molecular target: Aromatase (Homo sapiens) (UniProt P11511); assay: qHTS assay to identify aromatase inhibitors (AID 743083; active = well fitted inhibition curve with a large enough effect in the repeat runs; also: potency is read from the fitted curve at half-maximal effect; nearly all actives have a fitted effect of over 55% in size)
Sequence of Aromatase (Homo sapiens) (P11511 whole entry, looked up): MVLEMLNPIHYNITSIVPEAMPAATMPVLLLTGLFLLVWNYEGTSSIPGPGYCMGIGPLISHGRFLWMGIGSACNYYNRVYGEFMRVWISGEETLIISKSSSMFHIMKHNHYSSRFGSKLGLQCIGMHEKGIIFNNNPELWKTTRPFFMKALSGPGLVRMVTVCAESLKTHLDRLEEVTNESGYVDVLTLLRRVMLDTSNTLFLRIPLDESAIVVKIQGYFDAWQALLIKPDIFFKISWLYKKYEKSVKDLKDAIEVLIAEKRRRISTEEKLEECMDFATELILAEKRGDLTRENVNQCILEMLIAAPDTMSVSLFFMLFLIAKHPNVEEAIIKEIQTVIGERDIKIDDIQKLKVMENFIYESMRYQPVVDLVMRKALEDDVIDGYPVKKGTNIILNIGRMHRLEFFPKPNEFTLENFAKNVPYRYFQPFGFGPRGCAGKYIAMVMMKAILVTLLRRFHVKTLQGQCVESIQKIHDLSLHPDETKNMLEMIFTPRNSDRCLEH

O=C(C(=O)c1ccc(Br)cc1)c1ccc(Br)cc1
inactive: activity, negative = inhibition [1] 1.28% [at 23.6 µM] | activity change, negative = inhibition [2] 1.82% [at 23.6 µM] | activity change, negative = inhibition [3] -2.19% [at 23.8 µM] | activity change, negative = inhibition [4] -3.65% [at 23.6 µM]

CC[C@H]1OC(=O)[C@H](C)[C@@H](O[C@H]2C[C@@](C)(OC)[C@@H](O)[C@H](C)O2)[C@H](C)[C@@H](O[C@@H]2O[C@H](C)C[C@H](N(C)C)[C@H]2O)[C@](C)(O)C[C@@H](C)C(=O)[C@H](C)[C@@H](O)[C@]1(C)O
inactive: Potency [1] | Potency [2] | Potency [3] | Potency [4]

O=C1[C@@H]2[C@H]3CC[C@H](C3)[C@@H]2C(=O)N1CCCCN1CCN(c2ncccn2)CC1
inactive: Potency [1] | Potency [2] | Potency [3] | Potency [4]

CCCCCCCCCCCO
inactive: Potency [1] | Potency [2] | Potency [3] | Potency [4]

CC(=O)Oc1ccc(C)cc1
inactive: Potency [1] | Potency [2] | Potency [3] | Potency [4]

C=CC(C)(C)CC(=O)OC
inactive: Potency [1] | Potency [2] | Potency [3] | Potency [4]

COc1ccc(OC)c(N=Nc2c(O)ccc3ccccc23)c1
inactive: Potency [1] | Potency [2] | Potency [3] | Potency [4]

O=C(OCC(O)CO)c1ccccc1Nc1ccnc2c(C(F)(F)F)cccc12 (configuration not stated)
inactive: Potency [1] | Potency [2] | Potency [3] | Potency [4]

OCC1CCC(CO)CC1 (configuration not stated)
inactive: Potency [1] | Potency [2] | Potency [3] | Potency [4]

CC(C)Oc1ccc2c(=O)c(-c3ccccc3)coc2c1
inactive: Potency [1] | Potency [2] | Potency [3] | Potency [4]

CC1CCC(C(C)C)C(O)C1 (configuration not stated)
inactive: Potency [1] | Potency [2] | Potency [3] | Potency [4]

CN(C)CCc1c[nH]c2ccc(C[C@H]3COC(=O)N3)cc12
inactive: Potency [1] | Potency [2] | Potency [3] | Potency [4]

Nc1cc(S(=O)(=O)O)cc2cc(S(=O)(=O)O)cc(O)c12
inactive: Potency [1] | Potency [2] | Potency [3] | Potency [4]

CC(C)c1nc(CN(C)C(=O)N[C@H](C(=O)N[C@@H](Cc2ccccc2)C[C@H](O)[C@H](Cc2ccccc2)NC(=O)OCc2cncs2)C(C)C)cs1
inactive: Potency [1] | Potency [2] | Potency [3] | Potency [4]

CCO[Si](CC(C)C)(OCC)OCC
inactive: Potency [1] | Potency [2] | Potency [3] | Potency [4]

O=C(O)c1ccc[n+]([O-])c1
inactive: Potency [1] | Potency [2] | Potency [3] | Potency [4]

CC(=O)OC/C=C(\C)CCC=C(C)C
inactive: Potency [1] | Potency [2] | Potency [3] | Potency [4]

Cc1nc2c([nH]1)c(=O)n(C)c(=O)n2Cc1ccco1
inactive: Potency [1] | Potency [2] | Potency [3] | Potency [4]

CC(=O)/C=C/C1C(C)=CCC(C)C1(C)C (configuration not stated)
inactive: Potency [1] | Potency [2] | Potency [3] | Potency [4]

CC1=C(C=O)C(C)(C)CC=C1
inactive: Potency [1] | Potency [2] | Potency [3] | Potency [4]

Cn1c([N+](=O)[O-])cnc1COC(N)=O
inactive: Potency [1] | Potency [2] | Potency [3] | Potency [4]

Cc1c(C(=O)c2c[nH]n(C)c2=O)ccc(S(C)(=O)=O)c1C1=NOCC1
inactive: Potency [1] | Potency [2] | Potency [3] | Potency [4]

C=C(C)C(=O)OCCOC(=O)C(=C)C
inactive: Potency [1] | Potency [2] | Potency [3] | Potency [4]

CC(=O)CCC=C(C)C
inactive: Potency [1] | Potency [2] | Potency [3] | Potency [4]

O=C(O)c1ccc(OCCCOc2ccc(C(=O)O)cc2)cc1
inactive: Potency [1] | Potency [2] | Potency [3] | Potency [4]

CCCOC(=O)C(C)O (configuration not stated)
inactive: Potency [1] | Potency [2] | Potency [3] | Potency [4]

CCCCC(CC)COC(=O)c1ccccc1 (configuration not stated)
inactive: Potency [1] | Potency [2] | Potency [3] | Potency [4]

C[C@H](CCC(=O)O)[C@H]1CC[C@H]2[C@@H]3CC[C@@H]4C[C@H](O)CC[C@]4(C)[C@H]3CC[C@]12C
inactive: Potency [1] | Potency [2] | Potency [3] | Potency [4]

Cc1ccncc1
inactive: Potency [1] | Potency [2] | Potency [3] | Potency [4]

NS(=O)(=O)c1ccc(Cl)c(S(N)(=O)=O)c1
inactive: Potency [1] | Potency [2] | Potency [3] | Potency [4]

Oc1ccc2c(c1)-c1ccccc1C2
inactive: Potency [1] | Potency [2] | Potency [3] | Potency [4]

CC(C)=CC=O
inactive: Potency [1] | Potency [2] | Potency [3] | Potency [4]

CN1Cc2cc(C(=O)N3CCC(C4CCNCC4)CC3)ccc2N[C@@H](CC(=O)O)C1=O
inactive: Potency [1] | Potency [2] | Potency [3] | Potency [4]

CCC(=O)c1ccc(O)cc1
inactive: Potency [1] | Potency [2] | Potency [3] | Potency [4]

O=c1[nH]c2ccccc2c(=O)n1CCCl
inactive: Potency [1] | Potency [2] | Potency [3] | Potency [4]

CCN(CC)c1ccc(C(=C2C=CC(=[N+](CC)CC)C=C2)c2ccc(S(=O)(=O)O)cc2S(=O)(=O)[O-])cc1
inactive: Potency [1] | Potency [2] | Potency [3] | Potency [4]

CCOc1ccc(NC(=O)CC(C)O)cc1 (configuration not stated)
inactive: Potency [1] | Potency [2] | Potency [3] | Potency [4]

O=C(O)CN(CCCN(CC(=O)O)CC(=O)O)CC(=O)O
inactive: activity, negative = inhibition [1] 0.786% [at 23.6 µM] | activity change, negative = inhibition [2] 4.89% [at 23.6 µM] | activity change, negative = inhibition [3] 3.08% [at 23.8 µM] | activity change, negative = inhibition [4] 1.21% [at 23.6 µM]

O=S(=O)(Oc1ccc(Cl)cc1Cl)c1ccccc1
inactive: Potency [1] | Potency [2] | Potency [3] | Potency [4]

CCCCNc1ccc(NCCCC)c2c1C(=O)c1ccccc1C2=O
inactive: activity, negative = inhibition [1] -1.89% [at 23.6 µM] | activity change, negative = inhibition [2] -0.954% [at 23.6 µM] | activity change, negative = inhibition [3] 1.62% [at 23.8 µM] | activity change, negative = inhibition [4] -2.27% [at 23.6 µM]

CCCCCCC1CCCC(=O)O1 (configuration not stated)
inactive: Potency [1] | Potency [2] | Potency [3] | Potency [4]

CCCCCCC(O)CCCCCCCCCCC(=O)OC (configuration not stated)
inactive: Potency [1] | Potency [2] | Potency [3] | Potency [4]

O=C1c2ccccc2C(=O)N1SC1CCCCC1
active: Potency [5] 30.6 µM
39.9 µM (active) and inactive: Potency [1]
22.4 µM (active) and inactive: Potency [3]
inactive: Potency [4]
31.7 µM (active) and inactive: Potency [2]

COc1ccc(N)c(C)c1
inactive: Potency [1] | Potency [2] | Potency [3] | Potency [4]

CCCCCCCCCCOC(=O)c1ccccc1C(=O)OCCCCCCCC
inactive: Potency [1] | Potency [2] | Potency [3] | Potency [4]

O=C(Cl)c1c(Cl)cccc1Cl
inactive: Potency [2] | Potency [4]
active: Potency [1] 64 µM | Potency [3] 40.4 µM

Cc1ccc(C=O)cc1
inactive: Potency [1] | Potency [2] | Potency [3] | Potency [4]

CCCCCCCCCCl
inactive: Potency [1] | Potency [2] | Potency [3] | Potency [4]

CC/C=C\CC1=C(C)CCC1=O
inactive: Potency [1] | Potency [2] | Potency [3] | Potency [4]

CCOC(=O)CC(C(C)=O)C(C)=O
inactive: Potency [1] | Potency [2] | Potency [3] | Potency [4]

CCCCCCCCCCCC
inactive: Potency [1] | Potency [2] | Potency [3] | Potency [4]

CC(=O)N/N=C/c1ccc([N+](=O)[O-])o1
inactive: Potency [1] | Potency [2] | Potency [3] | Potency [4]

CC/C=C\CCO
inactive: Potency [1] | Potency [2] | Potency [3] | Potency [4]

Fc1ccc(C(c2ccc(F)cc2)N2CCNCC2)cc1
inactive: Potency [1] | Potency [2] | Potency [3] | Potency [4]

Source: PubChem BioAssay (Tox21)
